In all, about 63,000 compounds went through this assay and about 1,100 (1.7%) were called active.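 The calls were made as follows: active = compounds whose percent cytotoxicity in the single-dose primary screen, scaled between solvent and toxic-drug controls, exceeds 50; inactive = the rest.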 Many of the other results were omitted from the sample, so actives are more common in it than they were. Measured potencies and affinities stand elsewhere.

This assay is described as follows: viability loss of HPDE-C7K cells – cell-based, fluorescence, HTS, primary screen (AID 431).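 Also: 0% = DMSO solvent wells and 100% = doxorubicin-treated wells.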 Conditions: HPDE-C7K KRASV12 cells, Alamar Blue viability, 48 h; at 10 µM; active compounds read high.
Turning to `O=C(Nc1nccs1)Oc1ccccc1`, the cytotoxicity is 0.7% (inactive).
`N#Cc1ccc(CSc2nnc(-c3ccccn3)n2-c2ccccc2)cc1`: the cytotoxicity was 10.8% (inactive).
In the case of `O=C1COc2ccc(C(=O)c3ccccc3)cc2CN1` it was -4.7% (inactive); in that of `O=S(=O)(c1ccc2ccccc2c1)N1CCCCC1`, 5.8% (inactive); in that of `CC1(C)CC(=O)C(C=Nc2ccc3[nH]ncc3c2)=C(O)C1`, 14.8% (inactive).
On to `Cc1cc(NC(c2cccnc2)c2ccc3cccnc3c2O)no1` (centres undefined), for which the cytotoxicity was 24.3% (inactive).
For the molecule `N#C/C(=C(/O)COC(=O)c1ccc2c(c1)OCCO2)c1nc2ccccc2[nH]1`, the cytotoxicity was 17.6% (inactive).
As to `COCCCN1C(=O)c2[nH]nc(-c3ccccc3O)c2C1c1ccc(Cl)cc1` (centres undefined), the cytotoxicity is 62.9% (active).
`CCS(=O)(=O)N1CCN(c2ccccc2F)CC1`: the cytotoxicity is -12.1% (inactive).
As for `Cc1ccc(C(=O)C(C)OC(=O)C2CC(=O)N(C3CCCCC3)C2)cc1` (centres undefined), the cytotoxicity is -11.4% (inactive).
Consider `Cc1ccc(NC(=O)CSc2nnc(COc3ccc(C#N)cc3)n2-c2ccccc2)cc1C`, for which the cytotoxicity was -3.3% (inactive).
Take `Cc1cnc(NC(=O)c2c(O)c3cccc4c3n(c2=O)CCC4)s1`: the cytotoxicity is 91.8% (active).
Turning to `Cc1sc2nc(SCC(=O)c3cccs3)n(Cc3ccco3)c(=O)c2c1C`, the cytotoxicity was 31.6% (inactive).
On to `Cc1cc(C)cc(N2C(=O)CC(N3CCOCC3)C2=O)c1` (centres undefined), for which the cytotoxicity was 1.2% (inactive).
As to `CC(=O)NCCSC(=O)c1ccc(F)cc1`, the cytotoxicity was -2.7% (inactive).
`CCOC(=O)C1CCN(Cc2nc3ccccc3c(=O)n2-c2ccc(OCC)cc2)CC1`: the cytotoxicity is 7.8% (inactive).
Regarding `COC(=O)c1[nH]c2c(c1C)C(=O)CC(c1ccccc1)C2` (centres undefined), the cytotoxicity is 48.3% (inactive).
For `O=C(c1cnccn1)N1CCc2ccccc21`, the cytotoxicity was -21% (inactive).
For the molecule `O=C(NCc1ccccn1)c1cn(CCc2ccccc2)nn1`, the cytotoxicity was -5% (inactive).
In the case of `COc1ccc(OC)c(C(O)c2coc3ccc(O)c(CN4CCOCC4)c23)c1` (centres undefined), the cytotoxicity is 5.9% (inactive).
With `Nc1ncn(C(=O)c2ccco2)n1`, the cytotoxicity was 4.4% (inactive).
Consider `CC(C)(C)c1ccc(C(=O)CCCSC2=C(C#N)C(c3ccco3)C3=C(CCCC3=O)N2)cc1` (centres undefined), for which the cytotoxicity was 18.5% (inactive).
With `Cc1nnc2sc(-c3cccc(NC(=O)c4cccnc4)c3)nn12`, the cytotoxicity was -1% (inactive).
`CCn1c(SCC(=O)Nc2oc(-c3ccccc3)c(-c3ccccc3)c2C#N)nnc1-c1ccco1`: the cytotoxicity is 29.1% (inactive).
As for `O=C(CNC(=O)c1ccco1)OCc1ccc(Cl)cc1`, the cytotoxicity was -3% (inactive).
Take `Cn1c(=O)[nH]c(=O)c2c1nc(CN1CCN(c3cccc(Cl)c3)CC1)n2Cc1ccccc1Cl`: the cytotoxicity is 2.2% (inactive).
`O=C(CSc1n[nH]c(-c2ccncc2)n1)NC1CCS(=O)(=O)C1` (centres undefined): the cytotoxicity was -7.5% (inactive).
On to `O=C(Nc1ccc(S(=O)(=O)NCCc2ccccc2)cc1)c1ccc(Br)o1`, for which the cytotoxicity is 15.9% (inactive).
`COc1ccc(C(=O)OCCN2C(=O)c3ccccc3C2=O)cc1`: the cytotoxicity was 1.1% (inactive).
On to `CN(C)CCCN1c2ccccc2CCc2ccc(Cl)cc21`, for which the cytotoxicity is 47.6% (inactive).
As for `CCCCNc1cc(C)nc(NCc2ccccc2)n1`, the cytotoxicity was 82.9% (active).
Take `Cc1ccc(NS(=O)(=O)c2cc(C(=O)N3CCOCC3)ccc2C)cc1C`: the cytotoxicity was -4.4% (inactive).
As to `CCN1C(=O)CC(C(=O)Nc2ccc(F)cc2)SC1=Nc1cccc(OC)c1` (centres undefined), the cytotoxicity is -9.1% (inactive).
Turning to `CCC(C)N(C(=O)COC(=O)Cc1n[nH]c(=O)c2ccccc12)C1CCS(=O)(=O)C1` (centres undefined), the cytotoxicity is -29.5% (inactive).
Regarding `COc1ccc2c(c1)-c1nc(NC(=O)c3cccs3)sc1CC2`, the cytotoxicity is 80.1% (active).
Take `O=C(Nc1cccc(C(F)(F)F)c1)c1cccnc1N1CCN(CCO)CC1`: the cytotoxicity was -13.4% (inactive).
Regarding `O=c1oc(-c2cccs2)nc2sc3c(c12)CCCCC3`, the cytotoxicity was 43.5% (inactive).
In the case of `COc1ccc(CCNS(=O)(=O)c2cccc(F)c2)cc1OC` it was -5.1% (inactive); in that of `Cn1c(Cl)cnc1C1CC(=O)c2cc(Cl)ccc2O1` (centres undefined), 67.1% (active); in that of `C=CCn1c(SCC2=C(C(=O)OCC)C(C)NC(=O)N2)nnc1C1CCCCC1` (centres undefined), -17.2% (inactive).
With `CCOC(=O)C1CCN(C(c2cccnc2)c2c(NC(=O)c3ccco3)sc(C)c2C)CC1` (centres undefined), the cytotoxicity was 82.5% (active).
With `COc1ccc(-c2cc(C(F)(F)F)nc(SCC(=O)Nc3cc(C)on3)n2)cc1`, the cytotoxicity is -11.8% (inactive).
In the case of `Cc1ccc2nc(NCc3ccco3)c(C=NCc3ccco3)c(=O)n2c1` it was -7.1% (inactive).
With `CN1CCN(c2nc(-c3cccs3)cc(C(F)(F)F)n2)CC1`, the cytotoxicity is 3.2% (inactive).
Take `COc1ccc(-c2cc(C(F)(F)F)nc(NC3CCCC3)n2)cc1OC`: the cytotoxicity was 8.8% (inactive).
Regarding `CCOC(=O)c1c(N)sc2c(O)c(Br)ccc12`, the cytotoxicity is 13.7% (inactive).
In the case of `Cc1[nH]c2ccc(-c3nnc(SCC(=O)c4ccccc4F)o3)cc2c1C`, the cytotoxicity is 78.5% (active).
Consider `C=CCn1c(C)cc(C(=O)CSc2nnc(NCc3ccccc3)s2)c1C`, for which the cytotoxicity was 64.7% (active).
For the molecule `N#CC1=C(N)C(C#N)(C#N)[C@H](c2ccoc2)[C@H]2CN(Cc3ccccc3)CC=C12`, the cytotoxicity is 81.4% (active).
With `Cc1ccc(-n2ncc(C(=O)N3CCc4ccccc4C3)c2NC(=O)c2ccco2)cc1C` the figure was 80.3% (active); with `COc1ccccc1N(CN1C(=O)c2ccccc2C1=O)C(=O)c1cccnc1`, -10% (inactive).
Consider `C/C(Cl)=C\CNC(C)c1ccccc1` (centres undefined), for which the cytotoxicity is -6.7% (inactive).
For the molecule `C=C(C)COc1ccc(-c2nc(N)ncc2Oc2ccccc2OCC)c(O)c1`, the cytotoxicity is 18.1% (inactive).
For the molecule `c1ccc(-c2noc(CN3CCN(C(c4ccccc4)c4ccccc4)CC3)n2)cc1`, the cytotoxicity is -6.9% (inactive).
Regarding `Cc1nc2ccc(N)cc2s1`, the cytotoxicity is -7.6% (inactive).
`O=C(CN1C(=O)NC2(CCCCCCC2)C1=O)N1CCOCC1`: the cytotoxicity was -1.1% (inactive).
As to `CCCCCC(=O)N(CN1C(=O)CCC1=O)c1ccccc1`, the cytotoxicity was -8.7% (inactive).
In the case of `O=C(Nc1cc(C(F)(F)F)ccc1N1CCOCC1)c1cccnc1`, the cytotoxicity is 2.2% (inactive).
Consider `CSc1ccc(Cl)c(C(=O)OCC(=O)N2CCOCC2)c1`, for which the cytotoxicity was -13.8% (inactive).

The values are drawn from PubChem BioAssay AID431 (Sanford-Burnham Center for Chemical Genomics, 2006).
